Most compounds without a hit are left out; they make up all but 19% or so of the library.
TGFb SMAD3 inh = TGF-b pathway inhibition; Potency, µM (highest dose often 46.1 µM), most hits filed as inhibitors; HepG2 CAGA-GFP TGF-b/SMAD3 reporter, GFP fluorescence, 18 h; TGF-beta stimulated, 500 pg/mL final; actives 1.2% (n = 410,000); further: nearly all actives have a fitted effect of over 65% in size
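Smad-responsive CAGA-GFP expression was quantified in HEPG2 cells exposed to compounds and 500 pg/mL final TGF-beta for 18 h at 37 degrees C; unstimulated wells defined full inhibition.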
DT40 TDP1 CPT = DT40-hTDP1 cell growth loss with CPT. chicken DT40 Tdp1-/-;hTDP1 cells + 20 nM CPT, ATP luminescence, 48 h. Potency, µM (highest dose often 46.2 µM), actives largely listed as inhibitors. actives 12% (n = 420,000). AID 686979; further: nearly all actives have a fitted effect of over 55% in size
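Cell growth measured by CellTiter-Glo luminescence after a minimum 48 h, 37 C compound exposure with 20 nM CPT in Tdp1-knockout DT40 cells stably expressing hTDP1, seeded 400/well; qHTS titration format.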
IL1B secr inh = inhibitors of inflammasome signaling (IL-1 beta secretion) | activity change, % at 57.5 µM | THP-1 LPS/ATP IL-1B secretion, AlphaLISA, 16 h; hits give low values | actives 4.7% (n = 360,000); in the data active means activity change below about -50%; inconclusive means mostly about -30% to -49%
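THP-1 cells pretreated 1 hr with compounds (up to 57.5 uM final), then stimulated with LPS (250 ng/mL final) plus ATP (1.25 mM final); secreted IL-1B measured by AlphaLISA after 16 hr, decreased signal indicating inhibition.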
HepG2 viability = counter-screen for TGF-b inhibitors: cytotoxicity in HepG2 cells; HepG2 CAGA-GFP viability, ATP luminescence, 18 h; actives 0.76% (n = 410,000); Potency, µM (top dose mostly 46.1 µM), actives largely listed as cytotoxic
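CellTiter-Glo luminescence gave cytotoxicity after 18 hours at 37 degrees C. The cells were HepG2 CAGA-GFP in 1% FBS DMEM, stimulated with 500 pg/mL TGF-beta after compound addition. %Activity was normalised to no-cell wells (complete cell-killing) and DMSO (no toxicity), and curves were fitted and classified.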
ASM inhibitor = blocks human secretory acid sphingomyelinase | placental ASM, HMU-PC fluorogenic substrate, 60 min | Potency, µM (titrated, usually from 57.5 µM), hits mostly inhibitors | actives 0.006% (n = 340,000) | AID 504937 | P17405
Target sequence (P17405 47-631 limits assumed): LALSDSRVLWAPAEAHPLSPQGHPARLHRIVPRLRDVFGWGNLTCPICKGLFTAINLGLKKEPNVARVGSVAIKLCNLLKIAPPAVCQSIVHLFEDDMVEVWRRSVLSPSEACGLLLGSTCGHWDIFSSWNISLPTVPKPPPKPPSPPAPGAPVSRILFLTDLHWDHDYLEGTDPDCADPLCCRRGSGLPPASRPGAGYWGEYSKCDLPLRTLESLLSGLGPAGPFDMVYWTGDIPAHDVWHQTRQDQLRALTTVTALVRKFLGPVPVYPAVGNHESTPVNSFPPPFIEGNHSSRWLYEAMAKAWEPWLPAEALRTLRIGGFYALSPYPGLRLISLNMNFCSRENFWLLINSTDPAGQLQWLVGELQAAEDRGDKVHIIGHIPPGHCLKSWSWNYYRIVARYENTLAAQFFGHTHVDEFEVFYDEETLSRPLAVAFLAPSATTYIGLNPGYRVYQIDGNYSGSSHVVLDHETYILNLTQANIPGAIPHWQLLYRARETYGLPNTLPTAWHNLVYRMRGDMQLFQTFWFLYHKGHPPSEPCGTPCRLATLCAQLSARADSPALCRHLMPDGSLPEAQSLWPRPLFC
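Steps: dispense placental human ASM, pin compound, wait 10 min at room temperature, add HMU-PC0 substrate at 9 uM final, incubate 60 min at 37 °C, add stop solution raising pH to 10, read fluorescence.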
DT40 TDP1 no CPT = qHTS for Inhibitors of human tyrosyl-DNA phosphodiesterase 1 (TDP1): qHTS in cells in absence of CPT. DT40 Tdp1-/- hTDP1 cells, no CPT, ATP luminescence, 48 h. Potency, µM (highest dose often 46.2 µM), hits mostly inhibitors. AID 686978, 2013. actives 15% (n = 420,000); further: nearly all actives have a fitted effect of over 55% in size
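Growth kinetics read by CellTiter-Glo luminescence after ≥48 hr at 37 °C. Cells: DT40 Tdp1-/- stably carrying human TDP1, 400 per well, compound exposure in the absence of CPT (DMSO vehicle).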
Of the large screens only hits and unclear results are named; the others gave an inactive call. Unless noted, the call rests on the fitted dose curve; in most records, active means well fitted curve in the direction sought with a large enough effect; inconclusive means small, poorly fitted or top-dose-only effect, or another doubt; inactive means no such curve, though single readings can be large; an effect the other way counts as inactive or inconclusive.

Clc1ccc(OCc2nnc3n2N=C(c2ccc4c(c2)OCCO4)CS3)c(Cl)c1	TGFb SMAD3 inh inconclusive, DT40 TDP1 CPT 9.2µM, DT40 TDP1 no CPT 12µM
CCOP1(=O)C=C(Sc2ccc([N+](=O)[O-])cc2[N+](=O)[O-])C(C)(C)O1 (stereo unspecified)	none
COc1ccc2c(c1)c1c(c(=O)n(Cc3ccccc3)c(=O)n1CC(=O)NCc1ccccc1Cl)n2C	none (no result: IL1B secr inh, ASM inhibitor)
CCC(=O)Oc1ccc(/C=C(\C#N)c2nc3ccccc3[nH]2)cc1OC	DT40 TDP1 CPT inconclusive, DT40 TDP1 no CPT inconclusive (no result: IL1B secr inh, ASM inhibitor)
CC(=NNC(=O)c1ccncc1)c1ccccc1O	DT40 TDP1 CPT 0.18µM, DT40 TDP1 no CPT 0.13µM
CC(=O)Oc1ccccc1-c1nc(/C=C/c2ccccc2)no1	none
CN(C(=O)C1CCC(=O)N(Cc2cccc(F)c2)C1)C1CCCCC1 (stereo unspecified)	DT40 TDP1 CPT inconclusive, DT40 TDP1 no CPT inconclusive
COc1ccc(Cc2nnc(NC(=O)c3ccccc3F)s2)cc1	DT40 TDP1 no CPT inconclusive
CCOC(=O)c1c(C)n(-c2ccccc2)c2ccc(OC(=O)c3cccc(Cl)c3)cc12	DT40 TDP1 CPT inconclusive, DT40 TDP1 no CPT 25.9µM (no result: IL1B secr inh, ASM inhibitor)
Cc1nc(N2CCN(Cc3ccccc3)CC2)nc2c1C(=O)CCC2	TGFb SMAD3 inh inconclusive, DT40 TDP1 CPT 23µM, DT40 TDP1 no CPT 16µM
COc1ccc(C2CC=C(C(C)=O)CN2S(=O)(=O)c2ccc(Cl)cc2)cc1 (stereo unspecified)	DT40 TDP1 CPT 16µM, DT40 TDP1 no CPT 16µM (no result: ASM inhibitor)
CN(C)c1ccc(-c2ccc(C3C4C=CCCC4(C)C(=O)N3Cc3ccccc3)c(F)c2)cc1 (stereo unspecified)	none (no result: DT40 TDP1 CPT, IL1B secr inh, ASM inhibitor, DT40 TDP1 no CPT)
Cc1csc(NC(=O)c2ccc(Cl)cc2[N+](=O)[O-])n1	DT40 TDP1 no CPT inconclusive
Cc1cccc(Cn2nc(C(C)(C)C)cc2C(=O)N2CCOCC2)c1	none
O=[N+]([O-])c1ccc(Sc2cccc3cccnc23)c([N+](=O)[O-])c1	TGFb SMAD3 inh 4µM, DT40 TDP1 CPT 4.6µM, DT40 TDP1 no CPT 4.6µM
CC(=O)c1ccc(N2CCN(C(=O)c3cc(-c4ccc5c(c4)OCO5)nc4ccccc34)CC2)cc1	DT40 TDP1 CPT inconclusive, DT40 TDP1 no CPT 23µM
O=C(CN1C(=O)NC2(CCCCC2)C1=O)Nc1cc(C(F)(F)F)ccc1N1CCCCC1	DT40 TDP1 CPT inconclusive, DT40 TDP1 no CPT inconclusive
N#C/C(=C(/O)c1ccc(Br)s1)c1nc2ccccc2[nH]1	DT40 TDP1 CPT 4.6µM, DT40 TDP1 no CPT 7.3µM
Cc1cccc(NC(=O)CCc2nc3sc4c(c3c(=O)[nH]2)CCCC4)n1	DT40 TDP1 CPT inconclusive, DT40 TDP1 no CPT 18µM
CC(NC(=O)c1cc(COc2ccc3ncccc3c2)on1)c1ccc(F)cc1 (stereo unspecified)	DT40 TDP1 CPT 6.5µM, DT40 TDP1 no CPT 3.7µM
CC(C)C(=O)Nc1cccc(COc2ccccc2CN(Cc2ccccc2)C(=O)OC(C)(C)C)c1	DT40 TDP1 CPT inconclusive, DT40 TDP1 no CPT 23µM

Bioassay records: PubChem BioAssay, National Center for Advancing Translational Sciences (NCATS)
